Laboratory results reported in PubChem BioAssay (NCATS).
“And” between values parts separate entries of the source, which are not always exact repeats. Equal values may be shown once. Results filed as inconclusive are left out. A call without a number means that no potency is given here. A number with no mark means an inactive call. The source made the active and inactive calls. Unless noted, the call rests on the fitted dose curve; in most records, active means well fitted curve in the direction sought with a large enough effect; inconclusive means small, poorly fitted or top-dose-only effect, or another doubt; inactive means no such curve, though single readings can be large; an effect the other way counts as inactive or inconclusive.

Experiments:
[1] = qHTS for Inhibitors of Plasmodium falciparum (DD2) proliferation (AID 504314);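 further: parasite DNA measured by SYBR Green fluorescence after red cell lysis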
Summary of the method: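 SYBR Green DNA-fluorescence growth assay: infected RBCs at 0.3% parasitemia, 2.5% hematocrit, 72 h compound exposure, 37C, 5% CO2; overnight lysis with dye at RT; normalized to 0.29 uM artemisinin and vehicle.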

[2] = qHTS for Inhibitors of Plasmodium falciparum (GB4) proliferation (AID 504315); further: nearly all actives have a fitted effect of over 50% in size
Summary of the method: (§1)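 Parasite growth measured as SYBR Green DNA fluorescence (ex 485, em 535 nm) after overnight lysis following 72 h culture at 37 °C, 0.3% parasitemia, 2.5% hematocrit. Values normalized against DMSO and 0.29 uM artemisinin controls, with plate-stack correction.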

[3] = qHTS for Inhibitors of Plasmodium falciparum (7G8) proliferation (AID 504316); further: series mostly up to about 6.7 µM; nearly all actives have a fitted effect of over 65% in size
Summary of the method: as §1

[4] = qHTS for Inhibitors of Plasmodium falciparum (HB3) proliferation (AID 504318); further: nearly all actives have a fitted effect of over 60% in size
Summary of the method: as §1

[5] = qHTS for Inhibitors of Plasmodium falciparum (CP250) proliferation (AID 504320)
Summary of the method: as §1

[6] = target: Atrial natriuretic peptide receptor 1 (Homo sapiens) (UniProt P16066); assay: Natriuretic polypeptide receptor (hNpr1) antagonism - Pilot CMLD screen (AID 1347052; calls by dose curve;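 further: HEK293 cells with hNpr1 stimulated by hNppA peptide at 0.1 nM; cGMP level read as GloSensor luciferase luminescence after agonist stimulation; series mostly up to about 9.2 µM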)
Sequence of Atrial natriuretic peptide receptor 1 (Homo sapiens) (P16066 whole entry, looked up): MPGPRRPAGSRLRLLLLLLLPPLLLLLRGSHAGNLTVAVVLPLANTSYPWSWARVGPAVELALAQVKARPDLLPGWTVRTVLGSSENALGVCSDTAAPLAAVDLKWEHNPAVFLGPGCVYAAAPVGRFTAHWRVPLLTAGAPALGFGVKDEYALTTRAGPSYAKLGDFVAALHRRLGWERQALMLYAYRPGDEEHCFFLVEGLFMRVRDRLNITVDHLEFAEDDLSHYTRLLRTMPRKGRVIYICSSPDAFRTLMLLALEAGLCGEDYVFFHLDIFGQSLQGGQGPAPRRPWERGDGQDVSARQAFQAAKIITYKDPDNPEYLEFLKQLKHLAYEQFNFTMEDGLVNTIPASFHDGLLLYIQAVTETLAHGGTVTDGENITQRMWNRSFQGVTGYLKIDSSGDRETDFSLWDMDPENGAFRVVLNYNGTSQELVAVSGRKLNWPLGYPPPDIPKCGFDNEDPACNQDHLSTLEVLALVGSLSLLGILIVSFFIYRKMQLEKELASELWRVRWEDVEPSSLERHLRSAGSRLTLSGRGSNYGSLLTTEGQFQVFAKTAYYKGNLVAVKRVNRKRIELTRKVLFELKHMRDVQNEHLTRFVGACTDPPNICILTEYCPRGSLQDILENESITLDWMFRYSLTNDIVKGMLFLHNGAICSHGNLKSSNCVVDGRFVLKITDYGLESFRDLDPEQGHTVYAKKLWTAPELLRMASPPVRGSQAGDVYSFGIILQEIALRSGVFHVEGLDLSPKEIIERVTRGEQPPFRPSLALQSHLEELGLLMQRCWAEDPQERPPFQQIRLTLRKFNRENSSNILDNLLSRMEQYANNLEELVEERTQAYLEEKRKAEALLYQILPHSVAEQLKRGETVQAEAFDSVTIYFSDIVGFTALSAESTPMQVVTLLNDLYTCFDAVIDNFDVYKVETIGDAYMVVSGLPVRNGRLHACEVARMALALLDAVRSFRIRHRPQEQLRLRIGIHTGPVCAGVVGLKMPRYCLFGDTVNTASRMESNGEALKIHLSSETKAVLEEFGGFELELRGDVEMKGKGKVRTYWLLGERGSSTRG

[7] = target: Cytochrome P450 3A4 (Homo sapiens) (UniProt P08684); assay: qHTS Assay for Inhibitors and Substrates of Cytochrome P450 3A4 (AID 884); further: series mostly up to about 57 µM; nearly all actives have a fitted effect of over 50% in size
Sequence of Cytochrome P450 3A4 (Homo sapiens) (P08684 whole entry, looked up): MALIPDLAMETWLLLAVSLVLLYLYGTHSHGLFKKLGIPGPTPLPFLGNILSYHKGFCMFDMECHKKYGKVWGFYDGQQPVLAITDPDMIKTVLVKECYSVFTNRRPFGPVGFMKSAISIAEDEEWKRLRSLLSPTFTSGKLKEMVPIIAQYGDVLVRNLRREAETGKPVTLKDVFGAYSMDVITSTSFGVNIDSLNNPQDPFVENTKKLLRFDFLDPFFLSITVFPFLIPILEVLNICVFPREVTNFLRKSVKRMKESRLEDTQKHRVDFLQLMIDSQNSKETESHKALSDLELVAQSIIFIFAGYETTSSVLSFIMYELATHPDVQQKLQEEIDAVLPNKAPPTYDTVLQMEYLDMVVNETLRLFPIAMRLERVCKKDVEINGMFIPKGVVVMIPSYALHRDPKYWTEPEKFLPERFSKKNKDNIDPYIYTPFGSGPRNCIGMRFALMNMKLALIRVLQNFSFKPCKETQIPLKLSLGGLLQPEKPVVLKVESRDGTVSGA
Summary of the method: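 Luminescent readout of luciferin produced by CYP3A4 (20 nM) dealkylation of Luciferin-PPXE, 25 uM (its KM). NADPH-driven reaction ran 60 min at RT after 10 min compound preincubation; data scaled to 57 uM ketoconazole as 100% inhibition.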

[8] = target: Cytochrome P450 2D6 (Homo sapiens) (UniProt P10635); assay: qHTS Assay for Inhibitors and Substrates of Cytochrome P450 2D6 (AID 891);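 further: luciferin methyl ether substrate demethylated by CYP2D6 with NADPH regeneration; nearly all actives have a fitted effect of over 60% in size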
Sequence of Cytochrome P450 2D6 (Homo sapiens) (P10635 whole entry, looked up): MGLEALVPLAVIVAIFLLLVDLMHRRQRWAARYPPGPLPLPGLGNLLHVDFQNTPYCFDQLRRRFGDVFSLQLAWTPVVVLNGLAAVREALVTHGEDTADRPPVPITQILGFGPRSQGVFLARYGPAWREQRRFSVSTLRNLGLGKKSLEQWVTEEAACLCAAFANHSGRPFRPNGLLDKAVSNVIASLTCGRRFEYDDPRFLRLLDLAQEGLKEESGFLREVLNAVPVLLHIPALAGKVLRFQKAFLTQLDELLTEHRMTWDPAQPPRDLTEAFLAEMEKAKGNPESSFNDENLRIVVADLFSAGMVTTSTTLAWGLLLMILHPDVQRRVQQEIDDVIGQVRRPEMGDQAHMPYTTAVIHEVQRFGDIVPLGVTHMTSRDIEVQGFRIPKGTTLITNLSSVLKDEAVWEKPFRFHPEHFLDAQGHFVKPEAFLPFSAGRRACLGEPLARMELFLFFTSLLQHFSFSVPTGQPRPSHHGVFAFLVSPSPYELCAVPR
Summary of the method: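 Luminescent read-out of luciferin formed by 5 nM human CYP2D6 demethylating 30 uM Luciferin-ME EGE (Km level) over 60 min at room temperature after NADPH regeneration addition. Data normalized to full inhibition by 1.43 uM quinidine.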

[9] = target: Cytochrome P450 2C19 (Homo sapiens) (UniProt P33261); assay: qHTS Assay for Inhibitors and Substrates of Cytochrome P450 2C19 (AID 899); further: nearly all actives have a fitted effect of over 60% in size; further: potency means the concentration at half of the fitted maximal effect
Sequence of Cytochrome P450 2C19 (Homo sapiens) (P33261 whole entry, looked up): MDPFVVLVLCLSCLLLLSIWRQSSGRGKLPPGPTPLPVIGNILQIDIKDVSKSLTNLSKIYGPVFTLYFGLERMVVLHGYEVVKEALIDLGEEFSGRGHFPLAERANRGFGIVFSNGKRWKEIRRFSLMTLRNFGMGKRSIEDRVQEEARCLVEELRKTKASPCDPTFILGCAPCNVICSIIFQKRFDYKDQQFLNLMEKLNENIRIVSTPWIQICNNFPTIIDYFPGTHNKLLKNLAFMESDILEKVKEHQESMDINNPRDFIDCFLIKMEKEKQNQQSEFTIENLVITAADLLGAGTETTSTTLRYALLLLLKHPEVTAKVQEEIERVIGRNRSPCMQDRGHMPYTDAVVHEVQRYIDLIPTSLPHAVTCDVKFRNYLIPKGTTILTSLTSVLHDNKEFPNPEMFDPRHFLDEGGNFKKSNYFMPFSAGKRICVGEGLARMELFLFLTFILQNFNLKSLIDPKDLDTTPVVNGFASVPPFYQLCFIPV
Summary of the method: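 Reactions contain 5nM enzyme, 10uM Luciferin-H EGE (KM) and 50mM KPO4; compound preincubates 10 min at 37C, NADPH regeneration starts turnover for 60 min. Luminescence after detection reagent gives activity.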

[10] = target: Cytochrome P450 2C9 (Homo sapiens) (UniProt P11712); assay: qHTS Assay for Inhibitors and Substrates of Cytochrome P450 2C9 (AID 883); further: nearly all actives have a fitted effect of over 60% in size
Sequence of Cytochrome P450 2C9 (Homo sapiens) (P11712 whole entry, looked up): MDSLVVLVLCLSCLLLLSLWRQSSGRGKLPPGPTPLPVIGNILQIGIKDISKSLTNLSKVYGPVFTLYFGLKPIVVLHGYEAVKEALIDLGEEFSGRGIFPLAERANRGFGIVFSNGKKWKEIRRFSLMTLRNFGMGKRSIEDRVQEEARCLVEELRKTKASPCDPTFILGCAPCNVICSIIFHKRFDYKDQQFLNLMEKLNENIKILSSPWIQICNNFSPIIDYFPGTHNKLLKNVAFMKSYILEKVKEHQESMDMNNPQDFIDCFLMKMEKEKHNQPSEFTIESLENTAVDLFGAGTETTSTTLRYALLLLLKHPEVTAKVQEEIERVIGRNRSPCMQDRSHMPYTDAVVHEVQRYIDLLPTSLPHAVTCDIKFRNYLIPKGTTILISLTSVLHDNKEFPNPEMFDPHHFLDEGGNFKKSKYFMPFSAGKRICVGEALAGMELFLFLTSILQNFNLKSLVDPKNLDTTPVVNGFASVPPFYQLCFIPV
Summary of the method: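 Turnover of Luciferin-H (100uM, KM) by 10nM human CYP2C9 was measured over 60 min at 37C with NADPH regeneration; inhibitors and some substrates reduce luminescence. Data normalized to sulphaphenazole 57uM.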

CCN1C(=O)[C@@H]2[C@H]3[C@H](O)[C@H](O)CC(=NO[C@@H](C)c4cn([C@H](CO)Cc5ccccc5)nn4)[C@@H]3CC[C@H]2C1=O
Potency [1]: inactive | Potency [2]: inactive | Potency [3]: inactive | Potency [4]: inactive | Potency [5]: inactive | Potency [6]: inactive

CC(=O)c1ccc(OCc2ccccc2)c(C)c1O
activity change, negative = inhibition [7]: -20.5% [at 11.4 µM] | activity change, negative = inhibition [8]: -4.53% [at 11.4 µM] | Potency [9]: 50.1 nM (active) | Potency [1]: inactive | Potency [2]: inactive | Potency [3]: inactive | Potency [4]: inactive | Potency [5]: inactive | Potency [6]: inactive

Cc1noc(C)c1S(=O)(=O)N1CCc2nc(COc3ccccc3)c3c(c2C1)CO[C@@H](C)C3
Potency [1]: inactive | Potency [2]: inactive | Potency [3]: inactive | Potency [4]: inactive | Potency [5]: inactive | Potency [6]: inactive

O=C1CCCC=C1C(O)COCc1ccccc1 (configuration not stated)
Potency [1]: inactive | Potency [2]: inactive | Potency [3]: inactive | Potency [4]: inactive | Potency [5]: inactive | Potency [6]: inactive

COc1ccc2c(c1)[C@@]1(OCCC=C[C@@H]1C)C(=O)N2CC1CC1
Potency [1]: inactive | Potency [2]: inactive | Potency [3]: inactive | Potency [4]: inactive | Potency [5]: inactive | Potency [6]: inactive

CC1=C[C@@H](C)OC2(C1)C(=O)N(CC1CC1)c1cccc(Br)c12 (some centres not stated)
Potency [1]: inactive | Potency [2]: inactive | Potency [3]: inactive | Potency [4]: inactive | Potency [5]: inactive | Potency [6]: inactive

CCCNC(=O)OC[C@H]1O[C@H](CCON=CC[C@@H]2C=C[C@H](OC(C)=O)[C@@H](COC(C)=O)O2)C=C[C@H]1Oc1ccc(OC)cc1
Potency [1]: inactive | Potency [2]: inactive | Potency [3]: inactive | Potency [4]: inactive | Potency [5]: inactive | Potency [6]: inactive

CCOC(=O)NN=C1C[C@@H](O)[C@@H](O)[C@@H]2[C@H]3C(=O)N(Cc4ccccc4)C(=O)[C@@H]3CC[C@@H]12
Potency [1]: inactive | Potency [2]: inactive | Potency [3]: inactive | Potency [4]: inactive | Potency [5]: inactive | Potency [6]: inactive

CCC(=O)OC1(C)C(=O)C=C2C=C(c3ccc(C#N)cc3)OC=C2C1=O (configuration not stated)
Potency [1]: inactive | Potency [2]: inactive | Potency [3]: inactive | Potency [4]: inactive | Potency [5]: inactive | Potency [6]: inactive

O=C1[C@@H]2[C@H]3[C@H](O)[C@H](O)CC(=NOC[C@@H](O)COCc4ccco4)[C@H]3CC[C@H]2C(=O)N1C[C@@H]1CCCO1
Potency [1]: inactive | Potency [2]: inactive | Potency [3]: inactive | Potency [4]: inactive | Potency [5]: inactive | Potency [6]: inactive

C=CCC1(c2ccccc2)Oc2ccccc2-c2nc3cc(Cl)c(Cl)cc3nc21 (configuration not stated)
activity change, negative = inhibition [10]: -6.17% [at 11.4 µM] and 38.3% [at 11.4 µM] | activity change, negative = inhibition [7]: -17.8% [at 11.4 µM] and -22.2% [at 11.4 µM] | activity, negative = inhibition [9]: 39.4% [at 11.4 µM] and 70.5% [at 11.4 µM] | Potency [1]: inactive | Potency [2]: inactive | Potency [3]: inactive | Potency [4]: inactive | Potency [5]: inactive | Potency [6]: inactive
